The source of these data is ChEMBL document CHEMBL1157539, “Thousands of chemical starting points for antimalarial lead identification” (Nature, 2010).

What all share (assay type): functional
The test system of assay [1] is Plasmodium falciparum. The assay is described as follows: GSK_TCMDC: Inhibition of Plasmodium falciparum 3D7 in whole red blood cells, using parasite LDH activity as an index of growth. Test compounds present at 2uM.
In assay [2] the test system is Plasmodium falciparum. The assay can be described thus: GSK_TCMDC: Inhibition of Plasmodium falciparum Dd2 in whole red blood cells, using parasite LDH activity as an index of growth. Test compounds present at 2uM.
The test system of another assay is HepG2. The assay can be described thus: GSK_TCMDC: Percent inhibition of human HepG2 cell line. Test compounds present at 10uM.

In the case of `Cc1cccc(-c2ccc(CNC3CCN(CC4Cn5c(=O)ccc6ccc(F)c4c65)CC3)cn2)c1.O=C(O)C(F)(F)F` (stereo not given), the Inhibition (as a rule, the drop in the measured response relative to a control, in per cent) in the assay with Plasmodium falciparum [1] is reported as 90%; in the assay with Plasmodium falciparum [2], 2%; with HepG2, 0%.
As to `O=C(Nc1cccc(-c2ccc(-c3nc4cc(C(F)(F)F)ccc4[nH]3)cc2)c1)c1ccoc1`, the Inhibition with Plasmodium falciparum [1] was 98%; in the assay on Plasmodium falciparum [2], 42%; in the assay with HepG2, 76%.
For `CC(C)COc1ccc(C(O)C(CN2CCCCC2)c2ccccc2)cc1` (stereo not given), in that order: 93%, 89% and 11%.
For `O=[N+]([O-])c1cccc(NC(=S)N2CCCN(Cc3ccc(F)cc3F)CC2)c1`, the values for the Inhibition in the assay on Plasmodium falciparum [1], in the assay on Plasmodium falciparum [2] and in the assay on HepG2 were 99%, 98% and 5%, respectively.
For `COc1ccc(CCN(C)CCCOc2ccc(NC(=O)c3cccc4c(=O)c5ccccc5[nH]c34)cc2)cc1OC`, in that order: 94%, 45% and 80%.
Take `O=C(Nc1ccc(Cl)c(Cl)c1)N[C@H]1CCN(CCCCCNC(=O)C2CC2c2ccc(Cl)c(Cl)c2)C1` (stereo not given in full): the results for the Inhibition in the assay on Plasmodium falciparum [1], in the assay with Plasmodium falciparum [2] and in the assay with HepG2 were 93%, 8% and 42%, respectively.
Take `CCc1c[nH]c2c(N3CCCS3(=O)=O)cc(C(=O)N[C@@H](Cc3ccccc3)[C@H](O)CNC3CCCCC3)cc12.O=CO`: the Inhibition in the assay with Plasmodium falciparum [1] was found to be 99%; with Plasmodium falciparum [2], 89%; in the assay on HepG2, 6%.
As to `COc1ccc(C(=O)Nc2ccc(-c3nc4cc(C)ccc4[nH]3)cc2)cc1OC`, the Inhibition in the assay on Plasmodium falciparum [1] is listed as 100%; in the assay with Plasmodium falciparum [2], 38%; in the assay with HepG2, 70%.
The matching figures for `O=C(O)C[C@H](NC(=O)CCCNC(=O)c1cccc(-c2ccc(Cl)c(Cl)c2)c1)C(=O)O`: 91%, 0% and 5%.
Consider `O=C(CCn1c2ccccc2c2ccccc21)NN=Cc1ccco1`, for which the results for the Inhibition with Plasmodium falciparum [1], in the assay with Plasmodium falciparum [2] and in the assay with HepG2 were 96%, 0% and 6%, respectively.
